Laboratory results reported in PubChem BioAssay (EPA / NIEHS).
Records with an inconclusive call do not appear. The source made the active and inactive calls. Rule for the calls, unless noted: active = hit-call score of the fitted dose curve at least 0.9, where 1 is the maximum; inconclusive = response in the unintended direction; inactive = score below 0.9.

Legend:
[1] = ATG_TCF_b_cat_CIS: Attagene CIS-FACTORIAL HepG2 Assay for human T-Cell-Factor with beta-catenin (TCF/b-cat) (AID 2282965; active = hit-call score of the fitted dose curve at least 0.9, where 1 is the maximum; inactive = score below 0.9); settings: HepG2 TCF/beta-catenin cis-reporter transcription, actives raise or lower the signal
In short: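 HepG2, transient MRTU transfection, cis-element-driven reporters (endogenous TFs). 24 h compound exposure. Readout: reporter mRNA by RT-PCR + 6-FAM primer extension, HpaI digest, capillary electrophoresis. Gain/loss fit vs DMSO baseline.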

[2] = ATG_TGFb_CIS: Attagene CIS-FACTORIAL HepG2 Assay for human Transforming Growth Factor (TGF) (AID 2282967; active = hit-call score of the fitted dose curve at least 0.9, where 1 is the maximum; inactive = score below 0.9); settings: HepG2 Attagene CIS TGFb reporter, mRNA transcription; actives raise or lower the signal
In short: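 Transient MRTU transfection of HepG2 (FuGene 6). Dose 24 h. TriZol RNA, oligo(dT) RT, PCR, 6-FAM primer extension, HpaI cut, CE. Bidirectional fit, DMSO = baseline.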

[3] = ATG_VDRE_CIS: Attagene CIS-FACTORIAL HepG2 Assay for human Vitamin D Receptor Element (VDRE) (AID 2282968; active = hit-call score of the fitted dose curve at least 0.9, where 1 is the maximum; inactive = score below 0.9); settings: HepG2 VDRE cis-reporter transcription, actives raise or lower the signal
In short: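 Cell-based multiplexed reporter format in human liver HepG2 cells, 24 h post-dose. Fluorescence from capillary electrophoresis of reporter cDNA gives the signal, with DMSO as negative control and baseline.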

[4] = target: Estrogen receptor (Homo sapiens) (UniProt P03372); experiment: ATG_ERa_TRANS: Attagene TRANS-FACTORIAL HepG2 Assay for human Estrogen Receptor alpha (ERa) (AID 2282970); settings: HepG2 Attagene TRANS ERa GAL4 reporter, mRNA
In short: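 HepG2 cells transiently transfected with multiplexed GAL4-UAS reporter units read out chimeric NR-Gal4 activity. After 24 h compound exposure, reporter mRNA was quantified by RT-PCR, 6-FAM labeling, HpaI digestion and capillary electrophoresis, relative to DMSO.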

[5] = target: Steroid hormone receptor ERR1 (Homo sapiens) (UniProt P11474); experiment: ATG_ERRa_TRANS: Attagene TRANS-FACTORIAL HepG2 Assay for human Estrogen-Related Receptor alpha (ERRa) (AID 2282971); settings: HepG2 Attagene TRANS reporter, ERRa transactivation
In short: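 HepG2 cells transiently transfected with GAL4-UAS reporter units and chimeric NR-Gal4 constructs; after 24 hour compound incubation, reporter mRNA quantified by RT-PCR, fluorescent labelling and capillary electrophoresis, gain of signal versus DMSO.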

[6] = target: X-box-binding protein 1 (Homo sapiens) (UniProt P17861); experiment: ATG_Xbp1_CIS: Attagene CIS-FACTORIAL HepG2 Assay for human X-box Binding Protein 1 (XBP1) (AID 2282972; active = hit-call score of the fitted dose curve at least 0.9, where 1 is the maximum; inactive = score below 0.9); settings: HepG2 XBP1 cis-element reporter, Attagene multiplex; actives raise or lower the signal
In short: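 HepG2 cells transiently transfected with cis-regulated multiple reporter transcription units; endogenous transcription factor activity measured 24 hours after chemical dosing. Reporter mRNA quantified by RT-PCR, 6-FAM primer extension, HpaI digestion and capillary electrophoresis; bidirectional fitting versus DMSO.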

[7] = ATG_M_19_TRANS: Attagene TRANS-FACTORIAL HepG2 Assay for M19 Transcription Factor (Internal Marker) (AID 2282974); settings: HepG2 Attagene TRANS-FACTORIAL M19 internal marker reporter
In short: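 Fluorescence of 6-FAM-labelled reporter cDNA fragments, separated by capillary electrophoresis, served as the readout. These derived from HepG2 cells carrying transfected GAL4-UAS reporter units after 24 h dosing, with DMSO as negative control.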

[8] = ATG_Hpa5_TRANS: Attagene TRANS-FACTORIAL HepG2 Assay for human GAL4-Hpa5 Hepatocyte Transcription Factor Basal Promoter (AID 2282975); settings: HepG2 Attagene GAL4-Hpa5 transcription reporter;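 note: hits are increases in reporter mRNA over DMSO baseline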
In short: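 Basal-promoter GAL4 background control within the HepG2 trans-factorial panel of transiently transfected reporter units. Reporter mRNA is measured 24 h after dosing by RT-PCR and capillary electrophoresis, fitted for gain of signal versus DMSO.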

[9] = target: Estrogen-related receptor gamma (Homo sapiens) (UniProt P62508); experiment: ATG_ERRg_TRANS: Attagene TRANS-FACTORIAL HepG2 Assay for human Estrogen-Related Receptor gamma (ERRg) (AID 2282977); settings: HepG2 Attagene TRANS reporter, ERRg transactivation;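 note: hits increase reporter signal over DMSO so potencies reflect activators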
In short: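 Transient HepG2 transfectants, 24 h compound exposure, GAL4-UAS reporter mRNA by RT-PCR/6-FAM labelling/capillary electrophoresis; positive direction vs DMSO.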

[10] = target: Glucocorticoid receptor (Homo sapiens) (UniProt P04150); experiment: ATG_GR_TRANS: Attagene TRANS-FACTORIAL HepG2 Assay for human Glucocorticoid Receptor (GR) (AID 2282978); settings: HepG2 Attagene TRANS GR reporter, mRNA transcription;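 note: activators score as hits since higher reporter transcript over DMSO is fitted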
In short: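 Fluorescent capillary-electrophoresis quantitation of reporter mRNA is the readout, taken 24 h after dosing human HepG2 cells carrying transiently transfected GAL4-UAS reporter units activated by chimeric NR-GAL4 fusions; activity scored as induction over DMSO.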

[11] = target: Oxysterols receptor LXR-beta (Homo sapiens) (UniProt P55055); experiment: ATG_LXRb_TRANS: Attagene TRANS-FACTORIAL HepG2 Assay for human Liver X Receptor beta (LXRb) (AID 2282981); settings: HepG2 Attagene TRANS GAL4-LXRb reporter, mRNA
In short: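 Gain-of-signal mRNA reporter endpoint, DMSO as negative control. Transiently transfected HepG2 cells carrying the NR-Gal4 chimera and GAL4-UAS reporter units were treated 24 h; transcripts quantified by RT-PCR and capillary electrophoresis fluorescence.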

[12] = target: Hepatocyte nuclear factor 4-alpha (Homo sapiens) (UniProt P41235); experiment: ATG_HNF4a_TRANS: Attagene TRANS-FACTORIAL HepG2 Assay for human Hepatocyte Nuclear Factor 4 alpha (HNF4a) (AID 2282982); settings: HepG2 HNF4a transactivation reporter, mRNA readout
In short: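 Gain-of-signal mRNA induction, relative to DMSO vehicle, was read after 24 h compound treatment of HepG2 cells bearing transfected GAL4-UAS reporters. Detection used RT-PCR, 6-FAM primer extension and capillary electrophoresis.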

[13] = ATG_M_32_TRANS: Attagene TRANS-FACTORIAL HepG2 Assay for M32 Transcription Factor (Internal Marker) (AID 2282984); settings: HepG2 Attagene TRANS M32 internal marker reporter
In short: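 Capillary electrophoresis of 6-FAM-labelled reporter fragments gives the signal; data fitted for gain over DMSO negative control. Source: HepG2 cells bearing transient multiple reporter transcription units, 24 h exposure.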

[14] = ATG_M_06_TRANS: Attagene TRANS-FACTORIAL HepG2 Assay for M06 Transcription Factor (Internal Marker) (AID 2282983); settings: HepG2 Attagene TRANS M06 internal marker reporter
In short: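 HepG2 cells transiently transfected with GAL4-UAS multiple reporter units, dosed 24 h. Reporter RNA reverse-transcribed, PCR-amplified, 6-FAM-labeled, HpaI-digested and quantified by capillary electrophoresis; this internal-marker signal fitted upward relative to DMSO.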

[15] = target: Nuclear receptor subfamily 1 group I member 3 (Homo sapiens) (UniProt Q14994); experiment: ATG_CAR_TRANS: Attagene TRANS-FACTORIAL HepG2 Assay for human Constitutive Androstane Receptor (CAR) (AID 2282969); settings: HepG2 Attagene TRANS-FACTORIAL CAR reporter;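 note: activators raise reporter mRNA above DMSO so AC50 marks induction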
In short: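 HepG2 cells transiently transfected with GAL4-UAS reporter units; TRANS format reads activity of exogenous chimeric NR-Gal4 protein. After 24 h dosing, reporter mRNA quantified by RT-PCR, 6-FAM labelling and capillary electrophoresis; gain of signal fitted against DMSO.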

[16] = ATG_GAL4_TRANS: Attagene TRANS-FACTORIAL HepG2 Assay for GAL4 (Internal Marker) (AID 2282976); settings: HepG2 Attagene TRANS GAL4 internal marker reporter
In short: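 Background-control readout: GAL4-UAS reporter transcript in transiently transfected HepG2 cells after 24 h compound exposure. Measured by RT-PCR, 6-FAM primer extension, HpaI digest and capillary electrophoresis; gain-of-signal fit versus DMSO.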

Measured: AC50

Sequence of X-box-binding protein 1 (Homo sapiens) (P17861 whole entry, looked up): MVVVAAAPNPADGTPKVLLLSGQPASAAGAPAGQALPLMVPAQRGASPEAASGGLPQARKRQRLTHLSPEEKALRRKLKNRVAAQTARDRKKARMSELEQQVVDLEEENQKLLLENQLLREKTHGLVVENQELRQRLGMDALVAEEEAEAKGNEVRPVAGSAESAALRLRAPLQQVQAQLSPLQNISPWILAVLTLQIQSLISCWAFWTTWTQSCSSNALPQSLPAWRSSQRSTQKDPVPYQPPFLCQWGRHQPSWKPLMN
Sequence of Estrogen receptor (Homo sapiens) (P03372 whole entry, looked up, the tested form may be a part): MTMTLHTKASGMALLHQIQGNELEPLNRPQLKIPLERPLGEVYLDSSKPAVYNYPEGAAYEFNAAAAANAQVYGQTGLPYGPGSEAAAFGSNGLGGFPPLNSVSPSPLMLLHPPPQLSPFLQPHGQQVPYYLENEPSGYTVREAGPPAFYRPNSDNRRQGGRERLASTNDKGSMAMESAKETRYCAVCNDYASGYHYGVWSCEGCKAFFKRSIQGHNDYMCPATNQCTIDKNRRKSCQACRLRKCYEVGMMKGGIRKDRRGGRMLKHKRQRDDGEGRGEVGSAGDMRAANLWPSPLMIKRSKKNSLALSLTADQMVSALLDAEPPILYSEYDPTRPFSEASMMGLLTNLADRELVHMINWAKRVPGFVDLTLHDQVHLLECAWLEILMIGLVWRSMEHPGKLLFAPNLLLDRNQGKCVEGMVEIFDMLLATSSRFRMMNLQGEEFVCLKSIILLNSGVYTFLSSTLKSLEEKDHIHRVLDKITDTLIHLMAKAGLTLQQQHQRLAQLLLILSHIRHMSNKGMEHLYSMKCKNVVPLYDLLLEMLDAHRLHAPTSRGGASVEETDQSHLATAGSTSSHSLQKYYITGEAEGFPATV
Sequence of Oxysterols receptor LXR-beta (Homo sapiens) (P55055 whole entry, looked up, the tested form may be a part): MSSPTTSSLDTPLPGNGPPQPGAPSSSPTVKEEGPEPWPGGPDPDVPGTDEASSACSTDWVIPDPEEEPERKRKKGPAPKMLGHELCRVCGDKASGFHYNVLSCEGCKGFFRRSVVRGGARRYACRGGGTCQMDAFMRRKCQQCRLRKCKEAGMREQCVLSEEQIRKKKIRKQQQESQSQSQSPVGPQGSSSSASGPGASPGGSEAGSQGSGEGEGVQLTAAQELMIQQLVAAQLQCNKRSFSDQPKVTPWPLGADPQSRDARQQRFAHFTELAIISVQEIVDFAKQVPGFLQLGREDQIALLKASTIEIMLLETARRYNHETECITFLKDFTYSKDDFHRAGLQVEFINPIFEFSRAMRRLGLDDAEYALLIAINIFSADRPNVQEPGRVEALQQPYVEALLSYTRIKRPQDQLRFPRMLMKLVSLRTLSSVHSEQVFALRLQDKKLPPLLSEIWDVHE
Sequence of Hepatocyte nuclear factor 4-alpha (Homo sapiens) (P41235 whole entry, looked up, the tested form may be a part): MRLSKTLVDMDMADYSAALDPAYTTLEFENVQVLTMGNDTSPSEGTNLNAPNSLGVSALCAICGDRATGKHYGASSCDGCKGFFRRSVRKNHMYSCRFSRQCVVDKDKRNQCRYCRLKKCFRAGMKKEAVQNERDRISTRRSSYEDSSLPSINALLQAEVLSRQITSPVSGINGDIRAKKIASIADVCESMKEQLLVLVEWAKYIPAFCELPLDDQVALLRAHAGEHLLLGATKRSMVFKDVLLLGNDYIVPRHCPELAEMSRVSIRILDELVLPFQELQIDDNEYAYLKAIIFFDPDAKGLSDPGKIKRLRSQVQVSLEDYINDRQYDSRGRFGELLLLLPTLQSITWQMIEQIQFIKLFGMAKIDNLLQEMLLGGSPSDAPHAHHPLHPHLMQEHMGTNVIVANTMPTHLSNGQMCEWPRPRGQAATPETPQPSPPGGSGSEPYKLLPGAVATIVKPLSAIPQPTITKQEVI
Sequence of Glucocorticoid receptor (Homo sapiens) (P04150 whole entry, looked up, the tested form may be a part): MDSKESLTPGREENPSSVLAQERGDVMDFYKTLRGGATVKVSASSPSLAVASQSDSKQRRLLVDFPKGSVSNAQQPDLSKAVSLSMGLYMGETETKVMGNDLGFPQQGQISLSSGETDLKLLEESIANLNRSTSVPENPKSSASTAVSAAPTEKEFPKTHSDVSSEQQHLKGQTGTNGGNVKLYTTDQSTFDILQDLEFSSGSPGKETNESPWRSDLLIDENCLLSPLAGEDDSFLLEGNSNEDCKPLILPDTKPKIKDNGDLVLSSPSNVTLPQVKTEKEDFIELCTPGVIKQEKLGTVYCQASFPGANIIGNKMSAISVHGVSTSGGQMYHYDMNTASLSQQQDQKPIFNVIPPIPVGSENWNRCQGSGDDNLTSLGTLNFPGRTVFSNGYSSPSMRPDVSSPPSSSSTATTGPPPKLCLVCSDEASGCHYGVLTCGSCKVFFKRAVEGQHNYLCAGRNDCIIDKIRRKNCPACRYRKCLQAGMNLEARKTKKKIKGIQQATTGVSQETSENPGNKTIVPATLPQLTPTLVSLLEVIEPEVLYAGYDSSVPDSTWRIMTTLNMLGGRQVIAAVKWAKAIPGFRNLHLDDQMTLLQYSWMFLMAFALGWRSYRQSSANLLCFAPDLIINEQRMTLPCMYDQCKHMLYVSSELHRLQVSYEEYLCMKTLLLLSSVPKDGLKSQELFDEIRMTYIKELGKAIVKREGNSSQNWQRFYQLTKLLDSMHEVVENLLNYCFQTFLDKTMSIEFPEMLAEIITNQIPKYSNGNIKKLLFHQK
Sequence of Nuclear receptor subfamily 1 group I member 3 (Homo sapiens) (Q14994 whole entry, looked up, the tested form may be a part): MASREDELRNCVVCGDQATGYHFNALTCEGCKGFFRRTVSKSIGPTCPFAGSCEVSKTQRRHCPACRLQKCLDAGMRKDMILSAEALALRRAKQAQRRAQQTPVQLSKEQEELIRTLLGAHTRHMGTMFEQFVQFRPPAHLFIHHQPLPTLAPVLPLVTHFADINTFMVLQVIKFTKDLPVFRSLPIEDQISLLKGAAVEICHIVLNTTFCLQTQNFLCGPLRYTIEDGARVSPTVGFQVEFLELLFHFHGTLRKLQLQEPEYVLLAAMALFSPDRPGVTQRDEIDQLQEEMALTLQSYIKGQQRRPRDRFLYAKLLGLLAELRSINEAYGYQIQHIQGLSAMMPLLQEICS
Sequence of Steroid hormone receptor ERR1 (Homo sapiens) (P11474 whole entry, looked up, the tested form may be a part): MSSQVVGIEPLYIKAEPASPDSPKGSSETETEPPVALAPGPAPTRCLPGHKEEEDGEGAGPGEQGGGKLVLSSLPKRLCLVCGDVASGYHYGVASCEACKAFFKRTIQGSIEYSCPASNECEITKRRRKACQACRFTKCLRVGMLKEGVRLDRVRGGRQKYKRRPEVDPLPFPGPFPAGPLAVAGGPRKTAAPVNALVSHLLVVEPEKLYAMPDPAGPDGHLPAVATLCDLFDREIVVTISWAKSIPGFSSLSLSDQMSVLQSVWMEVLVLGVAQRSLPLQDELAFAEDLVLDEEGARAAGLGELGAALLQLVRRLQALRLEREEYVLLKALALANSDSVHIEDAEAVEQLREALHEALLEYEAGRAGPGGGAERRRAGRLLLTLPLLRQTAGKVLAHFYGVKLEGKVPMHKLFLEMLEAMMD
Sequence of Estrogen-related receptor gamma (Homo sapiens) (P62508 whole entry, looked up, the tested form may be a part): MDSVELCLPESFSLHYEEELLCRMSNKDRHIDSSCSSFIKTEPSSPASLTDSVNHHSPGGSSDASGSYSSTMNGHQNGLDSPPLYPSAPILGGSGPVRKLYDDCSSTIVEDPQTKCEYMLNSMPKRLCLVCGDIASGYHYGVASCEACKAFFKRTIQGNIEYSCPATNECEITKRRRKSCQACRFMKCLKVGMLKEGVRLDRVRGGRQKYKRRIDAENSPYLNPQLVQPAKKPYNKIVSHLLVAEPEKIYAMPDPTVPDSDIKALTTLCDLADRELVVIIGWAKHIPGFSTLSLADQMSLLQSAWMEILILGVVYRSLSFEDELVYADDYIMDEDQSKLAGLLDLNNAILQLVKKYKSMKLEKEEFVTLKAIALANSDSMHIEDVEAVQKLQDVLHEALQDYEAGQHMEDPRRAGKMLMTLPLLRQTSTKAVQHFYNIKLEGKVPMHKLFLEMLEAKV

CC(C)Oc1cccc(NC(=O)c2ccccc2C(F)(F)F)c1
active: [3] 17.6 µM
inactive: [1] | [2] | [4] | [5] | [6] | [7] | [8] | [9] | [10] | [11] | [12] | [13]

OC(c1ccc(Cl)cc1)(c1ccc(Cl)cc1)C(Cl)(Cl)Cl
inactive: [1] | [2] | [3] | [4] | [5] | [6] | [10] | [11] | [12] | [14]

Cc1ccc(N=CN(C)C=Nc2ccc(C)cc2C)c(C)c1
inactive: [1] | [2] | [3] | [15] | [6] | [10] | [11] | [14]

CCNP(=S)(OC)O/C(C)=C/C(=O)OC(C)C (centres undefined)
inactive: [1] | [2] | [15] | [6] | [11] | [12] | [14]
active: [3] 13.8 µM | [4] 31.9 µM

CC1(C)C(C=C(Cl)Cl)C1C(=O)OC(C#N)c1cccc(Oc2ccccc2)c1 (centres undefined)
inactive: [1] | [2] | [15] | [6] | [7] | [8] | [16] | [10] | [12] | [14] | [13]
active: [3] 4.91 µM | [4] 19.7 µM

CN/C(=N\[N+](=O)[O-])NCc1cnc(Cl)s1
inactive: [1] | [2] | [3] | [15] | [4] | [6] | [11] | [14] | [13]

Cc1cnc(C2=NC(C)(C(C)C)C(=O)N2)c(C(=O)O)c1 (centres undefined)
inactive: [1] | [2] | [4] | [6] | [7] | [11] | [12]
active: [3] 50 µM

CNC(=O)N(C)c1nnc(C(C)(C)C)s1
inactive: [1] | [2] | [3] | [4] | [6] | [8] | [11] | [12] | [14] | [13]

CCCC(=NOCC)C1=C(O)CC(CC(C)SCC)CC1=O (centres undefined)
inactive: [1] | [2] | [3] | [15] | [4] | [6] | [7] | [8] | [10] | [11] | [12] | [13]

CCCN(CC)CC1COC2(CCC(C(C)(C)C)CC2)O1 (centres undefined)
active: [2] 19.9 µM | [3] 9.19 µM | [6] 25.3 µM
inactive: [1] | [15] | [4] | [7] | [8] | [10] | [11] | [12] | [13]
